Measured values reported in the supplement of paper PMC3334620.
In all, about 33,000 sequences were measured (“E-score (-0.5 to 0.5)”: median about -0.035, highest 2% from about 0.35 on). Shown is part of a subset that was picked to be rich in the highest values.

What follows are sequences tested against T1, Pdr3 (UniProt P33200) (assay: PBM E-score (8-mer binding enrichment) (E-score (-0.5 to 0.5)); higher = stronger / more preferred TF binding). Details: protein concentration: 200 nM; construct: GST-full length.
T1 sequence: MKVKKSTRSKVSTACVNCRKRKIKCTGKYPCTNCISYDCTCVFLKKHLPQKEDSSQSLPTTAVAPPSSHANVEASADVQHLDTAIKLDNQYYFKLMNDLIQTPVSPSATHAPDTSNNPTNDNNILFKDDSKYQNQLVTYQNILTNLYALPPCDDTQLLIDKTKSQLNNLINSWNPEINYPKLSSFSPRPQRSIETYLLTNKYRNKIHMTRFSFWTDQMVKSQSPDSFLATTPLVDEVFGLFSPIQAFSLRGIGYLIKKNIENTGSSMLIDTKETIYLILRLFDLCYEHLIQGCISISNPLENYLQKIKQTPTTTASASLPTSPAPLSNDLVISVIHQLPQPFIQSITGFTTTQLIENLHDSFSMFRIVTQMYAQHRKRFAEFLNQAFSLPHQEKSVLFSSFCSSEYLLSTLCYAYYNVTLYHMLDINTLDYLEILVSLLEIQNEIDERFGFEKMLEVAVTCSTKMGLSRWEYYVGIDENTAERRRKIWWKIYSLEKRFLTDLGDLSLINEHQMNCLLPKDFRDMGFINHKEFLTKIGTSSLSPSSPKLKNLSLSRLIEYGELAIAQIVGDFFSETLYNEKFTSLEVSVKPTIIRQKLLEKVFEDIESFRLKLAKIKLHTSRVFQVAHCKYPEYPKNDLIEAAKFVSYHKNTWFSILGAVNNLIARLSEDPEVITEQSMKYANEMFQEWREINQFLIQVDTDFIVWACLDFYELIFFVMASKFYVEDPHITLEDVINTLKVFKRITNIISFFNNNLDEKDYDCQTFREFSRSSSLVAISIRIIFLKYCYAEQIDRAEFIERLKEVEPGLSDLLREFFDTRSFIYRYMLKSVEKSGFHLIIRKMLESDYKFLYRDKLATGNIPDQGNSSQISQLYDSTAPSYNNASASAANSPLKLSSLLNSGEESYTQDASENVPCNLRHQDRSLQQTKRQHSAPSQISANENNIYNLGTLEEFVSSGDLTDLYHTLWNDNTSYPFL
In short: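 GST-tagged yeast TFs (full-length or DNA-binding domain) were made by PURExpress in vitro transcription/translation and applied at about 100-200 nM to universal all-10-mer Agilent arrays. The arrays were made double-stranded by primer extension, on fresh or once-stripped slides. Bound protein was detected with fluorescent anti-GST, and scans were normalised with masliner. Each ungapped eight-base word, pooled with its reverse complement, received an E-score (modified Wilcoxon-Mann-Whitney statistic) from the Universal PBM Analysis Suite.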

Row | Sequence | PBM E-score
1 | ACTTCCCC | -0.132
2 | GAGGGTTA | -0.131
3 | ACCGGGGC | 0.224
4 | ACCGGACA | 0.206
5 | AATGGTAG | -0.0896
6 | CAGGGCTA | -0.258
7 | AGACGGAA | 0.422
8 | CTGCCGGA | 0.32
9 | CCGCACTA | 0.241
10 | AAGAAATC | -0.104
11 | CTACCGGC | -0.0343
12 | TCCATGGA | 0.423
13 | CTTCAAAG | -0.275
14 | TCCCCCGA | 0.0813
15 | ACTTCGGA | 0.318
16 | ATGTCTGA | -0.106
17 | GCCTTCCC | -0.1
18 | GCGGATAC | 0.311
19 | CGAGCGGC | 0.228
20 | CTACTTGA | -0.238
21 | GTCTCGGA | 0.306
22 | CGGTTAAA | 0.0999
23 | GATCCCGC | 0.371
24 | CTGAGTGA | 0.179
25 | CCTCGGCA | 0.238

Row | Sequence | PBM E-score
26 | GATTTAAA | -0.159
27 | TGGATAAA | 0.103
28 | CCGGAGCC | 0.403
29 | CCGAAGAG | 0.129
30 | CCGGAGTA | 0.367
31 | ATCCGGTC | 0.215
32 | CGCTTCCC | 0.0936
33 | GGATTCCC | 0.231
34 | GAGGATCC | 0.235
35 | CGTATTTA | 0.164
36 | CAAACGGA | 0.37
37 | CGGAAACC | 0.425
38 | CCTACTCC | -0.0705
39 | CTGAATTC | -0.136
40 | GCCCGGCA | 0.225
41 | ACCGGGTA | 0.154
42 | CTCCCCGA | 0.053
43 | ACGGCCTA | 0.131
44 | ACCGGGCC | 0.25
45 | AGGGAAAC | -0.104
46 | AGTTCCCA | 0.16
47 | GGGAAGAA | -0.0436
48 | ATGGTCCG | 0.387
49 | AGATCTCC | 0.0532
50 | GGCTAACA | -0.132

Row | Sequence | PBM E-score
51 | CTCTCTGC | -0.0361
52 | CCTCGGAG | 0.283
53 | GCTCCGGA | 0.461
54 | AACGGACT | 0.0833
55 | GTCCGGGA | 0.353
56 | CAGGCGGG | 0.0666
57 | AACCCCGG | 0.312
58 | GGGAATCA | 0.0382
59 | ATCAAAGC | 0.0706
60 | GGACCGGA | 0.382
61 | GCGGAAAC | 0.415
62 | CTCGGAGA | 0.312
63 | ACTTTCCG | 0.417
64 | GGTCGGCA | -0.00943
65 | CCCGGGCA | 0.375
66 | CGGAAGTA | 0.393
67 | ACCCGGGA | 0.448
68 | CAGCGGCG | 0.154
69 | ATCCCGGA | 0.417
70 | ACTGGAGC | -0.056
71 | GCTGGTAC | 0.029
72 | AGTTGACG | -0.0734
73 | GGGAACCC | 0.133
74 | CGCTCCAA | -0.0785
75 | ATACGAAA | 0.182

Row | Sequence | PBM E-score
76 | GAGTGCTA | -0.0621
77 | CGGGCGTC | 0.193
78 | TGGAAAAA | 0.0433
79 | CAATTCCC | 0.133
80 | GGTTCCAA | 0.273
81 | ACCTCGGG | 0.158
82 | CACGCGGC | -0.00292
83 | TCCGATAA | 0.289
84 | ACGGACAC | 0.321
85 | AGGAAGTA | 0.0507
86 | AATCCCGG | 0.407
87 | AAAGTCAT | -0.0971
88 | AAGGATCA | -0.14
89 | GCTCGGTA | 0.123
90 | CATAACCG | 0.135
91 | CGAAATAG | 0.0496
92 | CGGATCAC | 0.391
93 | AGGCGGAA | 0.35
94 | GGTCGGAC | 0.15
95 | AGGCATTA | -0.12
96 | CAGAAATC | -0.108
97 | ATTTTCTA | -0.183
98 | ACACGGAT | 0.302
99 | ATCATTGA | -0.0198
100 | GTCGGAAC | 0.458

Row | Sequence | PBM E-score
101 | ACCGTTCT | -0.0192
102 | CGCTCGGA | 0.359
103 | GGCCCGGA | 0.336
104 | AAGGTCAC | -0.213
105 | GCACGGGA | 0.315
106 | AAACGGAA | 0.469
107 | GCTTCCGA | 0.405
108 | CCGGCCGG | 0.472
109 | CTTCATCC | -0.00929
110 | CGCCGACG | 0.0962
111 | ACCGGATG | 0.249
112 | AGGCCTTA | -0.254
113 | TATTCCGA | 0.407
114 | AGCAATGA | -0.0334
115 | CTGATAGA | -0.118
116 | GTATGGAC | 0.0423
117 | AGGAAAGA | -0.167
118 | CCGCGCGC | 0.332
119 | AGCAGATC | -0.0743
120 | GCCACGGA | 0.415
121 | ATCCTGGC | -0.0357
122 | GCAGAATA | -0.0373
123 | ACTCCGAA | 0.238
124 | ACCGGCTC | 0.122
125 | GTTGCCTA | 0.0329

Row | Sequence | PBM E-score
126 | CTGCCGGC | 0.339
127 | ACACTAGT | -0.167
128 | GTTCCACA | 0.0178
129 | CACGGGAA | 0.223
130 | GCTTCCAA | -0.143
131 | CCCGAATA | 0.14
132 | GTGGAACA | 0.0611
133 | AGTGCAAC | -0.107
134 | AGACGGAG | 0.216
135 | AATTCGGA | 0.365
136 | CGAACTGA | 0.0143
137 | ACATGAGG | -0.0733
138 | AGATCGGG | 0.0992
139 | TTACGGAA | 0.419
140 | CATACCCC | 0.0622
141 | CGGGAACA | 0.358
142 | ACCGCGTC | 0.0777
143 | CAGCCCGC | 0.00736
144 | TGGGAACA | 0.0839
145 | GCTCGTAC | -0.126
146 | AAAGGGAT | -0.154
147 | CTCCGGTC | 0.328
148 | ATCCGGCG | 0.323
149 | AGGAGATA | -0.182
150 | AAGGAATA | -0.0227

Row | Sequence | PBM E-score
151 | CGGATCAA | 0.356
152 | ATATCCCG | 0.357
153 | AGTGCGGA | 0.377
154 | AACAGCAT | -0.0321
155 | CTCGGTCA | 0.00197
156 | GATTCCAA | -0.0548
157 | GCCTCATA | 0.0142
158 | CACCGCTC | 0.0532
159 | ACTCTGCA | -0.125
160 | AGAGTAAC | 0.0157
161 | CAACCGCG | 0.369
162 | AGCCCGGC | 0.264
163 | ACCGCGGA | 0.488
164 | CCCCGGGA | 0.417
165 | AGCTTCCC | -0.0703
166 | ACTCCGAC | 0.255
167 | GCGGAATA | 0.398
168 | ACGTTCCG | 0.445
169 | GGGCGGAC | 0.373
170 | CGCACGGA | 0.413
171 | CATACGGA | 0.359
172 | ACGGGGCG | 0.183
173 | CGTTAGAG | -0.0371
174 | ATGGATCA | -0.0186
175 | CAACGGAG | 0.307

Row | Sequence | PBM E-score
176 | AGAGGGCG | 0.126
177 | ACGTCTAT | -0.168
178 | CGGAAATC | 0.407
179 | CGCGGACC | 0.437
180 | ACACTTCC | 0.184
181 | AAGGAAGT | 0.0783
182 | TAGGAACA | -0.0452
183 | CGGATCCC | 0.374
184 | CCCCCGAA | -0.0602
185 | CTCAAACC | -0.0558
186 | CTCGGAAC | 0.474
187 | CCTAACTA | -0.0709
188 | GATCGGGC | 0.142
189 | ACCAGTCG | -0.0214
190 | AGGGAACT | 0.0568
191 | GTATCTGA | -0.146
192 | ACTAGAGG | -0.161
193 | GGATAAAC | 0.195
194 | ACTTCCCA | -0.0401
195 | ATTATCCC | 0.185
196 | ATTCCGAA | 0.436
197 | AATCTGCT | -0.15
198 | AATCCGTG | 0.237
199 | GTGGCGGA | 0.271
200 | ACGGTTAT | -0.0715

Row | Sequence | PBM E-score
201 | CGAACTCC | 0.132
202 | TATCACGA | -0.126
203 | CGCAACTA | 0.0897
204 | ATAAATAC | 0.176
205 | AAGCGGTC | 0.00531
206 | CGAACTTA | 0.0051
207 | AGCCTTTC | -0.167
208 | CGGGAATA | 0.331
209 | AGCATAAG | -0.0742
210 | AATCCCGT | 0.409
211 | CGCGTCCG | 0.272
212 | CTTCGCCC | 0.0168
213 | CCCCAACA | -0.274
214 | ACTAGAAA | -0.213
215 | AATGAGGA | -0.177
216 | CGGAACTA | 0.473
217 | CCGGAACA | 0.471
218 | CCCAGAGA | -0.223
219 | CAGGGCAA | 0.0442
220 | TAAGCCCA | -0.113
221 | ATGGAATG | 0.184
222 | AGCGGTAA | 0.045
223 | CCGGCACG | 0.279
